Shown are actives, neighbours in structure and some others; about 19% of the full set was active somewhere.
IL1B secr inh: inflammasome signaling inhibition, IL-1 beta readout. THP-1 LPS/ATP IL-1B secretion, AlphaLISA, 16 h; hits give low values. activity change, % at 57.5 µM. 4.7% of 360,000 active. AID 743279; in the data active means activity change below about -50%; inconclusive means mostly about -30% to -49%
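Secreted IL-1B measured by AlphaLISA bead assay after 16 h compound exposure of THP-1 cells; compounds (final up to 57.5 uM) added 1 h before LPS (250 ng/mL) and ATP (1.25 mM) stimulation; lower signal means less secretion.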
TDP1 cell CPT: DT40-hTDP1 cell growth loss with CPT; chicken DT40 Tdp1-/-;hTDP1 cells + 20 nM CPT, ATP luminescence, 48 h; Potency, µM (titrated, usually from 46.2 µM), for the others: at the highest dose activity change, negative = growth inhibition, usual class: inhibitors; 12% of 420,000 active; further: potency means the concentration at half of the fitted maximal effect; nearly all actives have a fitted effect of over 55% in size
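Cell growth measured by CellTiter-Glo luminescence after a minimum 48 h, 37 C compound exposure with 20 nM CPT in Tdp1-knockout DT40 cells stably expressing hTDP1, seeded 400/well; qHTS titration format.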
HT1080NT lethal: kills 2HG-producing HT-1080-NT fibrosarcoma cells; HT-1080-NT fibrosarcoma viability, CellTiter-Glo ATP luminescence, 48 h; Potency, µM (doses to about 46.1 µM), for inactives: at the top dose activity, negative = less viability, most hits filed as cytotoxic; 1.6% of 360,000 active;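 further: NT is the 2HG producing partner of a matched IDH1 knockdown line; potency means the concentration at half of the fitted maximal effect; 0% = DMSO-treated cells and -100% = media-only wells without cells; nearly all actives have a fitted effect of over 55% in size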
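Viability of the 2HG-overproducing fibrosarcoma line after 48 hours of compound exposure at 37 degrees C was determined by luminescence with CellTiter-Glo, and concentration-effect curves were then fitted and categorized.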
DT40 TDP1 no CPT: qHTS for Inhibitors of human tyrosyl-DNA phosphodiesterase 1 (TDP1): qHTS in cells in absence of CPT | DT40 Tdp1-/- hTDP1 cells, no CPT, ATP luminescence, 48 h | Potency, µM (titrated, usually from 46.2 µM), for the others: at the top dose activity change, negative = growth inhibition, actives largely listed as inhibitors | 15% of 420,000 active | AID 686978, 2013; further: potency means the concentration at half of the fitted maximal effect; nearly all actives have a fitted effect of over 55% in size
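No-CPT arm: Tdp1-/-;hTDP1 DT40 cells (400/well) plus compounds, incubated ≥48 hr at 37 °C. Readout CellTiter-Glo luminescence.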
HT1080 IDH1KD tx: kills HT-1080 cells with IDH1 knockdown; 2% of 360,000 active; HT-1080 IDH1 knockdown viability, ATP luminescence, 48 h; Potency, µM (doses to about 46.1 µM), for the others: at the highest dose activity, negative = toxicity, most hits filed as cytotoxic;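 further: potency means the concentration at half of the fitted maximal effect; 0% = DMSO wells and -100% = cell-free medium wells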
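Cytotoxicity counter-line: IDH1KD HT-1080, 48 h, CellTiter-Glo. Curves classed by r2, magnitude and activity.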
The depositor's hits bear a star. Unless noted, the call rests on the fitted dose curve; in most records, active means well fitted curve in the direction sought with a large enough effect; inconclusive means small, poorly fitted or top-dose-only effect, or another doubt; inactive means no such curve, though single readings can be large; an effect the other way counts as inactive or inconclusive. Unless noted, on the % scale 0 is the no-effect control and ±100 the full control effect.

For CCN(CC)S(=O)(=O)c1ccc(O)c(NC(=O)CN2CCc3ccccc3C2)c1 the results were IL1B secr inh 7, TDP1 cell CPT 1%, HT1080NT lethal 0%, DT40 TDP1 no CPT inconclusive and HT1080 IDH1KD tx 0%.
`CCCN1C2CCCC1CC(NC(=S)Nc1ccc(OC)cc1)C2` (configuration not stated) gave IL1B secr inh -16, TDP1 cell CPT inconclusive, HT1080NT lethal -2%, DT40 TDP1 no CPT 29µM* and HT1080 IDH1KD tx 4%.
`CCCC(c1nnnn1CC1CCCO1)N1CCN(c2cc(Cl)ccc2C)CC1` (configuration not stated) gave IL1B secr inh -10, TDP1 cell CPT inconclusive, HT1080NT lethal -13%, DT40 TDP1 no CPT inconclusive and HT1080 IDH1KD tx -13%.
Screening O=C(/C=C/c1ccco1)NCCc1ccccc1 returned IL1B secr inh 5, TDP1 cell CPT 5%, HT1080NT lethal 16%, DT40 TDP1 no CPT -27% and HT1080 IDH1KD tx 10%.
For O=c1cc(-c2ccc(O)cc2)oc2c(-c3c(O)cc(O)c4c(=O)cc(-c5ccc(O)cc5)oc34)c(O)cc(O)c12 the results were IL1B secr inh 5, TDP1 cell CPT 17%, HT1080NT lethal 0%, DT40 TDP1 no CPT -11% and HT1080 IDH1KD tx 10%.
Screening COc1ccc(Cl)cc1-c1cc(C(=O)NCc2ccc(F)cc2)[nH]n1 returned IL1B secr inh -17, TDP1 cell CPT 6.5µM*, HT1080NT lethal -28%, DT40 TDP1 no CPT 8.2µM* and HT1080 IDH1KD tx inconclusive.
CC(C)Cc1ccc([C@@H](C)C(=O)NS(C)(=O)=O)cc1 was read as TDP1 cell CPT -3% and DT40 TDP1 no CPT inconclusive.
Screening CCCCCCn1c(=O)n2n(c1=O)[C@@H]1CN(S(=O)(=O)c3ccc(C)cc3)C[C@]1(O)[C@@H](OC(=O)NCC1CCCCC1)C2 returned IL1B secr inh inconclusive, TDP1 cell CPT inconclusive, HT1080NT lethal inconclusive, DT40 TDP1 no CPT 16µM* and HT1080 IDH1KD tx inconclusive.
`COc1ccccc1-c1cc2nc(-c3ccccc3)cc(N3CCN(C(=O)c4ccco4)CC3)n2n1` gave IL1B secr inh 14, TDP1 cell CPT 12µM*, HT1080NT lethal 0%, DT40 TDP1 no CPT 6.5µM* and HT1080 IDH1KD tx 4%.
Screening COC(=O)[C@@]12C[C@@H](CC(=O)NCc3cccc4ccccc34)C(=O)N(Cc3ccc4c(c3)OCO4)C1=CCC(C)(C)C2 returned IL1B secr inh -87*, TDP1 cell CPT inconclusive, HT1080NT lethal inconclusive, DT40 TDP1 no CPT 13µM* and HT1080 IDH1KD tx inconclusive.
Screening CC(=O)Nc1ccc(S(=O)(=O)NC2(C(F)(F)F)C(=O)Nc3c2c(=O)[nH]c(=O)n3Cc2ccco2)cc1 (configuration not stated) returned IL1B secr inh 9, TDP1 cell CPT inconclusive, HT1080NT lethal 1%, DT40 TDP1 no CPT 8% and HT1080 IDH1KD tx 6%.
For CCOC(=O)c1cc2ccccc2n1C1CCN(CCc2ccccc2)CC1 the results were IL1B secr inh -19, TDP1 cell CPT 9.2µM*, HT1080NT lethal inconclusive, DT40 TDP1 no CPT 7.3µM* and HT1080 IDH1KD tx inconclusive.
Screening COc1ccc(NC(=O)c2cc(CN3C(=O)c4ccccc4C3=O)ccc2OC)cn1 returned IL1B secr inh -4, TDP1 cell CPT inconclusive, HT1080NT lethal inconclusive, DT40 TDP1 no CPT inconclusive and HT1080 IDH1KD tx 21µM*.
For COc1cc(OC)cc(-c2nc3ccccc3c(=O)n2OC(=O)c2ccccc2C)c1 the results were IL1B secr inh -61*, TDP1 cell CPT inconclusive, HT1080NT lethal inconclusive, DT40 TDP1 no CPT -26% and HT1080 IDH1KD tx inconclusive.
For O=Cc1c(OCc2ccccc2)ccc2ccccc12 the results were IL1B secr inh 0, TDP1 cell CPT -14%, HT1080NT lethal -6%, DT40 TDP1 no CPT -14% and HT1080 IDH1KD tx -11%.
Screening Cc1ccc(NC(=O)CSc2cccc[n+]2[O-])c([N+](=O)[O-])c1 returned IL1B secr inh 13, TDP1 cell CPT 6%, HT1080NT lethal 25%, DT40 TDP1 no CPT 7% and HT1080 IDH1KD tx 19%.
N/C(=N\c1nc2c(c(=O)[nH]1)CCCC2)Nc1ccccc1 was read as IL1B secr inh 6, TDP1 cell CPT -27%, HT1080NT lethal -2%, DT40 TDP1 no CPT inconclusive and HT1080 IDH1KD tx 0%.
Clc1ccc(-c2nc(/C=N/N3CCOCC3)c3ccccn23)cc1 was read as IL1B secr inh -26, TDP1 cell CPT inconclusive, HT1080NT lethal -1%, DT40 TDP1 no CPT -28% and HT1080 IDH1KD tx 0%.
For Cc1ccc(/C=C2/NC(=O)N(Cc3ccccc3)C2=O)s1 the results were IL1B secr inh -14, TDP1 cell CPT inconclusive, HT1080NT lethal -3%, DT40 TDP1 no CPT -19% and HT1080 IDH1KD tx -2%.
Screening COc1ccc(CNC(=O)Nc2nc(C(N)CCc3ccccc3)cs2)cc1 (configuration not stated) returned IL1B secr inh -56*, TDP1 cell CPT inconclusive, HT1080NT lethal 18µM*, DT40 TDP1 no CPT inconclusive and HT1080 IDH1KD tx inconclusive.
`O=C(NCCN1CCN(c2cccc(Cl)c2)CC1)Nc1ccccc1C(F)(F)F` gave TDP1 cell CPT inconclusive and DT40 TDP1 no CPT 18µM*.
COc1ccc(NC(=O)COC(=O)CCNS(=O)(=O)c2ccc(Cl)cc2)cc1 was read as IL1B secr inh -14, TDP1 cell CPT -13%, HT1080NT lethal 3%, DT40 TDP1 no CPT -2% and HT1080 IDH1KD tx 9%.
Cc1[nH]c2ccccc2c1C(=O)c1cc(Cc2ccccc2)sc1N was read as IL1B secr inh -51*, TDP1 cell CPT inconclusive, HT1080NT lethal inconclusive, DT40 TDP1 no CPT 16µM* and HT1080 IDH1KD tx inconclusive.
Screening Cc1ccc(-c2nc3ccccc3[nH]2)cc1NC(=S)NC(=O)c1ccccc1Br returned IL1B secr inh -56*, TDP1 cell CPT inconclusive, HT1080NT lethal -5%, DT40 TDP1 no CPT 15µM* and HT1080 IDH1KD tx -15%.
Screening Oc1ccccc1OCCOc1ccccc1OCCOc1ccccc1O returned IL1B secr inh inconclusive, TDP1 cell CPT inconclusive, HT1080NT lethal -12%, DT40 TDP1 no CPT 21µM* and HT1080 IDH1KD tx -9%.
`COc1ccc(N(Cc2cccs2)C(=O)COc2ccc(C(C)C)cc2)cc1` gave TDP1 cell CPT 23µM* and DT40 TDP1 no CPT 21µM*.
For CC(C)c1ccc(NC(=O)CSc2nnc(-c3ccccc3)n2C)cc1 the results were TDP1 cell CPT -15% and DT40 TDP1 no CPT -11%.
For O=C(Nc1ncc(Cc2cccc(Cl)c2)s1)c1cccs1 the results were IL1B secr inh -25, TDP1 cell CPT inconclusive, HT1080NT lethal inconclusive, DT40 TDP1 no CPT inconclusive and HT1080 IDH1KD tx inconclusive.
